SMILES strings stand for the structures. This is part of a sample that, as a whole, favours compounds with a hit. Of some 83,000 tested, about 20% had one in any assay.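 The endpoint reported here, percent growth, reads 100 for growth as untreated, 0 for no net growth and -100 for all cells dead.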 Activity calls are given as the source filed them. The calls were made as follows: active = growth percent below 10; inactive = the rest.

This assay deals with MALME-3M melanoma. Put plainly: NCI-60 one-dose screen, 48 h (100 = growth as untreated, 0 = no growth, -100 = all killed). Particulars: 10 µM unless noted.
Consider `CCCOc1ccc2nc(NC(=O)OC)[nH]c2c1`, for which the growth is 38% (inactive).

`COc1cccc(/C=C2\Oc3cc(OCCN4CCCC4)ccc3C2=O)c1`: the growth was 104% (inactive).

As for `COc1ccc(/C=C2\Oc3cc(OCCCCN4CCCC4)ccc3C2=O)cc1`, the growth was 110% (inactive).

Turning to `COc1cccc(-c2nn(C(C)(C)C)cc2-c2ccnc(NCCCNS(=O)(=O)c3cccc4ccccc34)c2)c1`, the growth was 114% (inactive).

Consider `COc1cccc(-c2nc3sccn3c2-c2ccnc(NCCCNS(=O)(=O)c3c(Cl)cccc3Cl)c2)c1`, for which the growth was 73.2% (inactive).

`O=C1c2cc3c(cc2-c2c1c1cc(F)c(F)cc1c(=O)n2CCCn1ccnc1)OCO3`: the growth was -4.79% (active).

In the case of `O=C(/C=C/c1cccc(Cl)c1)c1ccc(O)c(CN2CCN(c3cc4c(cc3F)c(=O)c(C(=O)O)cn4C3CC3)CC2)c1`, the growth is 44.1% (inactive).

Turning to `CCCn1c(=O)[nH]c(N)c([C@H]2c3ccccc3Oc3[nH]c(=O)n(CCC)c(=O)c32)c1=O`, the growth was 78.4% (inactive).

On to `N#CCCN=Nc1c(O)[nH]c2ccc(F)cc12`, for which the growth was 99.2% (inactive).

On to `COc1ccc(-c2n[nH]nc2-c2csc3ccccc23)cc1OC`, for which the growth was 56.9% (inactive).

`COc1cc(/C=C/c2cc(O)c3cc(C(C)=O)c(=O)oc3c2)cc2c1O[C@]1(C)CC[C@@H](O)C(C)(C)[C@H]1C2`: the growth is 25.4% (inactive).

As for `O=C(N=Nc1c(O)[nH]c2ccc(Br)cc12)c1cc(-c2ccccc2)on1`, the growth is 89.5% (inactive).

On to `CSc1nc(NCc2ccccc2)c(C#N)c(-c2cccc([N+](=O)[O-])c2)n1`, for which the growth was 113% (inactive).

Take `O=S(=O)(Nc1ccc(Cl)c(F)c1)c1ccc(-c2cnc(C3CC3)o2)cc1`: the growth was 35.3% (inactive).

Take `CC1(C)CC[C@]2(C(=O)Nc3ccccn3)CC[C@]3(C)C(=CC[C@@H]4[C@@]5(C)C/C(=C/c6cccnc6)C(=O)C(C)(C)[C@@H]5CC[C@]43C)[C@H]2C1`: the growth was 48.3% (inactive).

Turning to `O=S(=O)(Nc1ccc(Br)c(Cl)c1)c1ccc(-c2cnc(C3CC3)o2)cc1`, the growth is 30.9% (inactive).

Regarding `C=C(C)[C@@H]1CC[C@]2(C(N)=O)CC[C@]3(C)[C@H](CC[C@@H]4[C@@]5(C)C/C(=C/c6ccco6)C(=O)C(C)(C)[C@@H]5CC[C@]43C)[C@@H]12`, the growth was 87% (inactive).

On to `Cc1nc2c3c(-c4ccccc4)c(-c4ccccc4)oc3ncn2n1`, for which the growth was 109% (inactive).

Consider `COc1cccc(-c2nn(C(C)(C)C)cc2-c2ccnc(NCCCNS(=O)(=O)c3ccc(C)cc3)c2)c1`, for which the growth is 101% (inactive).

Consider `COc1ccc(-c2nc3ccc(-c4nc5ccc(N6CCN(c7ccc(F)cc7)CC6)cc5[nH]4)cc3[nH]2)cc1OC`, for which the growth was 43.9% (inactive).

In the case of `O=C1NC(=S)NC(=O)C1CC(=O)n1c(-c2ccccc2)nc2ccccc21`, the growth is 93% (inactive).

In the case of `CSc1nc(NCCN2CCOCC2)c(C#N)c(-c2cccc([N+](=O)[O-])c2)n1`, the growth was 98.7% (inactive).

As to `N#Cc1c(-c2ccc(Cl)cc2)nc(N=Nc2c(O)[nH]c3ccc(Cl)cc23)nc1N1CCOCC1`, the growth is 88.8% (inactive).

As for `Cc1ccc(NS(=O)(=O)c2ccc(-c3cnc(C4CC4)o3)cc2)cc1C`, the growth was 42.6% (inactive).

Turning to `Oc1ccccc1-c1nnc(CNc2ccc(Cl)cc2)o1`, the growth is 44% (inactive).

The record behind these values is PubChem BioAssay (NCI).
